High-throughput results as filed in PubChem.
CXXC DNA block: inhibitors of human MLL CXXC domain-DNA interaction. Potency, µM (top dose mostly 115 µM), for inactives: at the top dose activity change, negative = inhibition, usual class: inhibitors. Q03164. hit rate 0.037% among 290,000. MLL-CXXC / FITC-HOXA9 DNA fluorescence polarization; active = well fitted inhibition curve with a large enough effect in the polarisation, with a control signal flat, not every such curve was filed as active; inconclusive = small, poorly fitted or top-dose-only effect, or effect the other way, or a change in a side signal; inactive = no such curve, though single readings can be large or run the other way; the % refers to the polarisation; note: potency is the fitted concentration of half-maximal effect
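Purified MLL-CXXC (added from a 7 uM solution) was preincubated 5 min at ambient with pinned compounds in 50 mM Tris-HCl pH 7.5, 50 mM NaCl, 1 mM DTT, 0.05% BSA. Fluorescein-labeled HOX-A9 DNA (50 nM solution) followed, 30 min, then polarization read.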
p53 reactivator: re-activators of mutant p53; H1299 p53-A138V BP100-luciferase reporter, luminescence, 24 h; Potency, µM (doses to about 92.2 µM), without a hit: at the top dose activity change, positive = activation, usual class: activators; hit rate 0.063% among 320,000; AID 504706; active = well fitted activation curve with a large enough effect; inconclusive = small, poorly fitted or top-dose-only effect; inactive = no such curve, though single readings can be large or run the other way; note: potency is the fitted concentration of half-maximal effect; % of control where 0% means no effect; nearly all actives have a fitted effect of over 45% in size
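H1299 (p53-null), stable ts p53-A138V + BP100-Luc; 1000 cells/well, Opti-MEM/10% FBS; cpd 4 pt, 1:5; 24 h, 37 deg C, 5% CO2; detection reagent 10 min RT; luminescence.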
Menin-MLL TR inh: displaces Texas Red mutant MLL peptide from human menin. O00255. AID 1768. hit rate 0.23% among 270,000. Menin + Texas Red MLL mutant peptide, fluorescence polarization. Potency, µM (top dose mostly 61.6 µM), without a hit: at the top dose FP activity change, negative = inhibition, hits mostly inhibitors; active = well fitted inhibition curve with a large enough effect in the polarisation, with a control signal flat, not every such curve was filed as active; inconclusive = small, poorly fitted or top-dose-only effect, or effect the other way, or a change in a side signal; inactive = no such curve, though single readings can be large or run the other way; the % refers to the polarisation; note: potency is the fitted concentration of half-maximal effect; % of control where 0% means no effect
Menin MLL FP FL: displaces fluorescein MLL peptide from human menin; Fluorescence polarization, fluorescein-MLL peptide displacement from menin; 290,000 tested, under 10 active; FP activity change, % at 61.4 µM; AID 1766; active = well fitted curve in the direction sought with a large enough effect in the polarisation, not every such curve was filed as active; inconclusive = small, poorly fitted or top-dose-only effect, or effect the other way, or a change in a side signal; inactive = no such curve, though single readings can be large or run the other way; the % refers to the polarisation; note: % of control where 0% means no effect
ClpP mod: qHTS Assay for Activators of ClpP. hit rate 1.9% among 340,000. purified B. subtilis ClpP, FRET peptide cleavage, 20 min. Potency, µM (highest dose often 57.5 µM), without a hit: at the highest dose activity change, negative = active. AID 651965, 2013. ATP-dependent Clp protease proteolytic subunit (Bacillus subtilis (strain 168)), P80244; active = well fitted falling curve with a large enough effect; inconclusive = small, poorly fitted or top-dose-only effect; inactive = no such curve, though single readings can be large or run the other way; note: potency is the fitted concentration of half-maximal effect; the source files actives as falling curves though it sought activators and does not explain the sign; nearly all actives have a fitted effect of over 65% in size
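Buffer: 100 mM Tris/HCl pH8, 100 mM KCl, 0.05% low protease BSA, 2.5% glycerol, 0.01% Tween-20. ClpP 10 microg/mL final; 20 min RT; delta FRET normalized to ADEP and DMSO controls.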
An asterisk follows results filed as active; u = inconclusive; x = not tested or not shown; ! = repeats disagree; [ ] = dose if it differs, or a comment. This excerpt belongs to a sample that is enriched for hits.

SMILES	CXXC DNA block	p53 reactivator	Menin-MLL TR inh	Menin MLL FP FL	ClpP mod
CC(C)C[C@H](NC(=O)[C@H](CC(C)C)NC(=O)[C@@H](Cc1c[nH]c2ccccc12)NC(=O)[C@H](Cc1ccccc1)NC(=O)[C@@H](Cc1c[nH]c2ccccc12)NC(=O)[C@H](CCC(N)=O)NC(=O)[C@H](CCC(N)=O)NC(=O)[C@@H]1CCCN1C(=O)[C@H](CCCCN)NC(=O)[C@@H]1CCCN1C(=O)[C@H](N)CCCN=C(N)N)C(N)=O	x	x	0%	0	x
COC(=O)C1=C(C(=O)OC)[C@@H]2N(Cc3ccccc3)c3ccccc3[C@@]23C[C@@H](C(=O)OC)N(S(=O)(=O)c2ccc(C#N)cc2)C3=N1	x	x	6%[11.7 µM]	4[11.7 µM]	x
O=C(NCc1ccco1)Nc1ccccc1Cl	12%	17%	2%	6	1%
COC(=O)c1c(-c2ccc(C)cc2)csc1NC(=O)C1CC=CCC1C(=O)O (stereo not given)	-3%	u	-6%	1	16µM*
CC(C)(C)C(=O)Nc1ccc2c(c1)C(=O)C(=O)c1ccccc1-2	x	x	x	x	4%
COC(=O)C1=C(C(=O)OC)[C@@H]2N(C)c3ccc(OC)cc3[C@@]23C[C@@H](C(=O)OC)N(S(=O)(=O)c2ccc(C#N)cc2)C3=N1	x	x	-14%[11.7 µM]	-8[11.7 µM]	x
Cc1ccc(C)c(NC(=O)c2ccc3ccccc3n2)c1	-7%	u	3%	3	35µM*
O=C1c2ccccc2NC(c2cccc(Cl)c2)N1N=C1CCCCCC1 (stereo not given)	1%	-1%	-27%	4	20µM*
O=S(=O)(Nc1cccc2cccnc12)c1ccc(Br)s1	x	x	u	2	x
COc1cc(CNc2ccc(N3CCCC3)cc2)cc(Cl)c1OC	38%	3%	28µM*	-1	x
COc1ccccc1Oc1coc2c(CN3CCN(C)CC3)c(O)ccc2c1=O	10%	2%	8%	0	25µM*
Cc1c(C)n(Cc2ccc(F)cc2)c2ccc(C(=O)Nc3ccc(Cl)cc3)cc12	x	x	x	x	32µM*
CCOc1cnc(-c2ccc(OC)cc2)o1	-3%	u	0%	-3	25µM*
COc1ccc(-c2nn(-c3ccccc3)cc2/C=N/NC(=O)c2cccc(S(=O)(=O)Nc3ccccc3OC)c2)cc1	9%	14%	u	4	18µM*
C(=Nc1cnc2ccccc2c1)c1ccncc1	x	x	x	x	4%
COc1ccc([C@]23Cc4cc(OC)c(OC)cc4C(O2)C2=C(CCCC2=O)O3)cc1	0%[23 µM]	x	13%[11.7 µM]	14[11.7 µM]	x
COc1ccc(C2(C)NC(=O)N(CC(=O)Nc3ccc(-c4nc5ccc(C)cc5s4)cc3)C2=O)cc1 (stereo not given)	u	4%	-1%	u	x
O=c1c2c(nc(NCCO)n1CC1CCCCC1)-c1ccccc1CC21CCCC1	-3%	-7%	-8%	-2	28µM*
c1nc2sc3c(c2c2nnnn12)CCC3	-2%	-4%	3%	5	14µM*
O=C(C[n+]1ccccc1Cl)c1ccc2ccccc2c1	x	x	x	x	-18%
CN(C)CCCNC(=O)/C=C/c1ccc2c(c1)OCO2	4%	1%	-10%	1	16µM*
O=C(COc1ccccc1)N1c2ccccc2Sc2ccccc21	6%	-2%	-9%	-2	16µM*
CCC1CCCN1Cn1cnc2c([nH]c3ccc(Cl)cc32)c1=O (stereo not given)	-5%	3%	2%	0	-30%
CCCNC(=O)OC[C@@H]1O[C@H](CCO/N=C(\C)CCN2CCCc3nc(C)c(C)cc32)C=C[C@@H]1Oc1ccc(OC)cc1	x	x	-14%[11.7 µM]	6[11.7 µM]	x
Cc1cc(C(=O)OCC(=O)Nc2cc(S(=O)(=O)N(C)C)ccc2C)c2ccccc2n1	-1%	-5%	11%	-1	1%
SMILES	CXXC DNA block	p53 reactivator	Menin-MLL TR inh	Menin MLL FP FL	ClpP mod
CCOC(=O)Cn1nc(/C=C/c2ccc(C(C)C)cc2)ccc1=O	1%	-1%	u	6	28µM*
Cc1nc(C(=O)Nc2ccc(Cl)cc2Cl)nn1-c1cc(OC(C)C)c(Cl)cc1Cl	-2%	1%	x	-1	28µM*
COc1ccccc1-c1nc(C#N)c(N2CCN(Cc3ccccc3)CC2)o1	8%	17%	-15%	1	28µM*
CN(C)CCCNC(=S)NCCNc1nc2cc3c(cc2cc1C#N)OCO3	3%	4%	-6%	-1	4%
COC(=O)c1cc2occc2n1Cc1ccc(F)cc1Cl	x	x	x	x	-5%
O=c1c2c(nc3cc(-c4ccccc4)[nH]n13)CCC2	0%	u	-5%	-1	11µM*
CCCn1c(=O)c2c(C(=O)OCC)cc(-c3ccco3)nc2n(CCC)c1=O	-2%	3%	-7%	6	13µM*
CCOc1ccc(NC(=O)CSc2nnc3c(n2)[nH]c2ccc(S(=O)(=O)N4CCCCC4)cc23)cc1	x	x	x	x	-3%
CC1(C)CC(=O)c2cc(C(=O)Nc3ccccc3)c(=O)[nH]c2C1	x	x	x	x	-23%
CCCN1CCC(=O)N(C(CSc2ccc(OC)cc2)CC(C)C)CC1 (stereo not given)	x	x	u	0	x
Cc1ccc(S(=O)(=O)c2c(C)cc(C)nc2Cl)cc1	-3%	10%	18%	4	-1%
O=c1c2cccnc2n(Cc2ccc(Cl)cc2)c(=O)n1Cc1ccc(F)cc1	x	x	x	x	-10%
Fc1ccc(-c2cc(C(F)(F)F)nc(NCc3ccccc3)n2)cc1	x	x	x	x	22µM*
CNc1c(Br)cc(/C=C2\C=C(C(O)c3cc(Br)c(NC)c(Br)c3)c3ccccc32)cc1Br (stereo not given)	x	x	x	x	1%
CO/N=C\CC(=O)Nc1ccc(Cl)c(Cl)c1	-9%	-2%	25µM*	0	x
O=C(NC1CCCC1)c1cnn2c(C(F)(F)F)cc(-c3ccco3)nc12	-9%	-6%	-17%	3	-18%
CCN(CC)c1ccc(/C=C/c2ccccn2)cc1	x	x	x	x	2%
Oc1cc2c(cc1O)[C@@H]1c3ccc(O)c(O)c3OC[C@]1(O)C2	x	x	-6%	0	x
CN(C)c1oc(-c2ccccc2[N+](=O)[O-])nc1C#N	-13%	0%	x	1	-12%
Cc1ccccc1OCc1nnc(SCC(=O)Nc2ccc3c(c2)oc2ccccc23)n1C	33%	10%	15%	-2	14µM*
CC(C)=CNNC(=O)c1ccc(O)cc1	x	x	x	x	-2%
COc1ccccc1CCn1c(N)c(C#N)c2nc3ccccc3nc21	2%	-6%	-15%	4	32µM*
Cc1cc(C)c(S(=O)(=O)Nc2ccc(-c3cn4ccccc4n3)cc2)c(C)c1	35%	-4%	-4%	3	u
Cc1ccccc1NC(=O)CSc1nc2ccc(NC(=O)c3ccccc3)cc2s1	x	x	x	x	49%
